# GoLoco inh red: inhibitors of human Gai1-RGS12 GoLoco interaction (red fluorophore). actives 0.44% (n = 230,000). Potency, µM (highest dose often 61.6 µM), for the others: top-dose activity, negative = inhibition, most hits filed as inhibitors. Gai1:RGS12 GoLoco peptide FP, rhodamine, 10 min. P63096; active = well fitted inhibition curve with a large enough effect, not every such curve was filed as active; inactive = no such curve, though single readings can be large or run the other way; note: nearly all actives have a fitted effect of over 30% in size
# TRb-SRC2 inh: TRbeta-SRC2 interaction inhibition | TRbeta-SRC2 peptide binding, fluorescence polarization; receptor liganded with 1 µM T3 | Potency, µM (top dose mostly 106 µM), for the others: top-dose activity change, negative = inhibition, hits mostly inhibitors | actives 0.065% (n = 280,000) | AID 1469;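 note: plate controls were bound peptide for no effect and peptide without receptor for full effect; nearly all actives have a fitted effect of over 50% in size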
# Target sequence (P10828 whole entry, looked up): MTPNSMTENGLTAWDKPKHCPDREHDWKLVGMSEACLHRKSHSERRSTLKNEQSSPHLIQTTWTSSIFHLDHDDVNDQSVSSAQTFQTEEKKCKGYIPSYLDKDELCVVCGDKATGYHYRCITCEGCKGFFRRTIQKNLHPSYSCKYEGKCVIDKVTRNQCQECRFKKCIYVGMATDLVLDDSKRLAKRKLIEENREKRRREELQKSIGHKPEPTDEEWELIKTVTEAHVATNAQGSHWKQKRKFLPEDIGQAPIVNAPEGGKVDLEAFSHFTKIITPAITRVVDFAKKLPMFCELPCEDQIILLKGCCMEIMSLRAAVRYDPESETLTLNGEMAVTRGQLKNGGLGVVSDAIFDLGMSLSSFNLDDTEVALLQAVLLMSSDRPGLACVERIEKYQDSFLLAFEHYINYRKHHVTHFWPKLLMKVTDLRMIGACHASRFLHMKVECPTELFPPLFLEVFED
#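 Fluorescence polarization of 20 nM Texas Red SRC2 peptide (20-aa NR interaction domain) bound to 0.6 uM human TRb ligand-binding domain, with 1 uM T3, after 5 hr at ambient temperature; inhibition seen as decreased polarization.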
# TexasRed fluor: counter-screen for TRb-SRC2 inhibitors: fluorescence interference. TRb/SRC2 Texas Red total fluorescence interference. Potency, µM (top dose mostly 106 µM), for the others: at the top dose fluorescence change, negative = quenching. actives 0.29% (n = 280,000); active = well fitted curve in either direction with a large enough effect; inconclusive = small, poorly fitted or top-dose-only effect
#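 Human TRb ligand-binding domain at 0.6 uM with 20 nM Texas Red SRC2 peptide in Tris buffer containing 1 uM T3 and 5% DMSO, incubated with compound 5 h at ambient temperature. Total fluorescence (555/632 nm) calculated as parallel + 2 × perpendicular.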
# VDR inhibitor: blocks the human vitamin D receptor; Potency, µM, for the others: max response, negative = inhibition, hits mostly inhibitors; P11473; actives 0.93% (n = 400,000); VDR-SRC2-3 peptide fluorescence polarization, 2 h
#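 Compounds are added to VDR with labelled SRC2-3 coactivator peptide and held 2 h at room temperature. Inhibition of the VDR–peptide interaction is then read as a change in fluorescence polarization.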
# KAT2A inh: inhibitors of human GCN5L2 histone acetyltransferase | GCN5L2 HAT assay, ThioGlo1 CoA-SH fluorescence | Potency, µM (doses to about 58.9 µM), inactives show top-dose activity change, negative = inhibition, most hits filed as inhibitors | actives 0.21% (n = 390,000)
#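 GCN5L2 (20nM final) in 50mM HEPES, 0.1mM EDTA pH 7.5, 0.01% Tween-20 was preincubated 15 min at room temperature with compound, then given ThioGlo1 (50uM), H3(1-25) peptide (75uM) and acetyl-CoA (70uM); CoA-thiol fluorescence (Ex340/Em540) was read at 0 and 20 min.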
# Numbers without * were called inactive; u = inconclusive; x = no result shown; [ ] = remark or other dose. In the library only some 1.2% were active in any assay of this set; here they are far more common. Unless noted, calls come from the whole dose curve; as a rule, active = well fitted curve in the direction sought with a large enough effect; inconclusive = small, poorly fitted or top-dose-only effect, or another doubt; inactive = no such curve, though single readings can be large; an effect the other way counts as inactive or inconclusive. Unless noted, % is set by controls: 0 for no effect and ±100 for the full control effect; potency is the fitted concentration of half-maximal effect.
SMILES,GoLoco inh red,TRb-SRC2 inh,TexasRed fluor,VDR inhibitor,KAT2A inh
O=C(N(c1ccccc1)c1ccccc1)n1ccnc1,1%,-3%,-1%,20%,2%
CC1(C)CC(=O)C2=C(C1)NC(Nc1nc3ccccc3o1)=NC2c1ccccc1 (configuration not stated),x,x,x,10%,x
CC(=O)c1cc2c(cc1F)C(C)(C)CCC2(C)C,x,x,x,-16%,x
CCC(C)NC(=O)COC(=O)c1csc2c1CCCC2 (configuration not stated),-2%,u,0.0004µM*[quencher],-7%,u
CN1CCN(c2ncc3nc(-c4cc(F)cc(F)c4)c(=O)n(CCC#N)c3n2)CC1,-13%,x,x,22µM*,25µM*
CC(C)C(=O)N(c1ccc2oc(=O)sc2c1)S(=O)(=O)c1ccccc1,7%,-3%,2%,79µM*,-3%
O=S(=O)(c1ccc(Br)cc1Cl)N1CCN(CCO)CC1,0%,4%,2%,-16%,2%
O=c1oc(=O)c2cc3c(=O)oc(=O)c3cc12,x,10%[201 µM],0%[201 µM],x,x
O=C(CCNc1cccc(F)c1)c1cccc([N+](=O)[O-])c1,12%,-8%,-2%,89µM*,-11%
COc1cccc(-c2cc(N(C)Cc3ccco3)ncn2)c1,-5%,x,x,45µM*,-10%
CC(C)c1cccc(C(C)C)c1,x,1%[201 µM],-2%[201 µM],x,x
CSc1ccc(CCNC(=O)c2ccc(-n3c(C)cc4c3CCC(C)C4)cc2)cc1 (configuration not stated),x,-11%,22µM*[quencher],4%,-13%
COc1ccc(NC(=O)Cn2c(=O)c3cc(Cl)ccc3n3nncc23)cc1,x,-23%[53 µM],0.35µM*[quencher],-14%,19%
Cc1ccc(Nc2nc(NCc3ccco3)nc3nccnc23)cc1,x,x,x,-2%,x
Cc1cc(=O)[nH]c2ccccc12,6%,3%,-4%,-12%,-4%
Cc1cccc(N2C(=O)C=CC2=O)c1,x,x,x,50µM*,x
CCOc1ccc(C2=CSC3=NCCN23)cc1Cl,x,x,x,79µM*,-4%
NS(=O)(=O)c1ccc(NCCCn2ccnc2)c([N+](=O)[O-])c1,x,x,x,3%,-5%
Cc1sc2ccccc2[n+]1CC(=O)c1ccccc1,x,x,x,28µM*,-1%
COc1ccc(CNc2cc(-c3ccoc3)ncn2)c(OC)c1,49%,x,x,11µM*,-20%
COc1cccc(/C=C2/C(=O)NN(c3ccc(C)c(C)c3)C2=O)c1,x,x,x,79µM*,-6%
COC(=O)c1cc2c(-c3ccccc3)cc3ccccn3c-2c1C(=O)OC,49%,-9%,-4%,9%,-7%
COc1ccc(NC(=O)Cn2cnc3c(nc4n3CCCCC4)c2=O)cc1Cl,x,8%,u,14%,-16%
CN(C)c1ccc(N/C=C/C(=O)c2ccccc2)cc1,68%,32µM*,45µM*[fluorescent],79µM*,-7%
O=C(CSc1nc2ccccc2s1)c1sc2sc3ccccc3[n+]2c1O,-50%[14.2 µM],x,x,x,x
Cc1ccc(N2C(S)=C(C#N)C(=O)NC2c2cccs2)cc1 (configuration not stated),48%,-1%[53 µM],-1%[53 µM],25µM*,-8%
Cc1ncn(-c2ccccc2O)c1C,1%[14.2 µM],x,x,x,x
O=C(OCn1ncc(Cl)c(Cl)c1=O)c1ccc(C(F)(F)F)cc1,3%,-12%,4%,20µM*,-5%

# Screens deposited in PubChem by National Center for Advancing Translational Sciences (NCATS).
